Where “and” joins values, the source holds several entries; their conditions need not be identical. Equal values may be shown once. Compounds without any hit were thinned out: in the full panel of roughly 83,000, 20% have a hit.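 In brief: 96-well plates, 48 h treatment, single concentration, percent growth endpoint.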 A number with no mark means an inactive call. Calls of active or inactive are those of the source.
tested on: M14 melanoma; assay: NCI-60 one-dose screen, 48 h (100 = growth as untreated, 0 = no growth, -100 = all killed); conditions: 10 µM unless noted
Protocol: Growth inhibition of the M14 human tumor cell line is measured as a screen for anti-cancer activity. Cells are grown in 96 well plates and exposed to the test compound for 48 hours. Compounds are tested at a single concentration, which is 10^-5 M for most compounds. The reported endpoint is percent growth (GI% or GIPRCNT), where numbers from 0 - 100% represent growth inhibition, and numbers from -100% - 0 represent cell death. For example, a value of 40 represents 60% growth inhibition. A value of 0 means no net growth occurred over the course of the experiment. A value of -40 indicates 40% of cells at the beginning of the experiment died by the end of the experiment. A value of -100 means all cells are dead at the end of the experiment.
NCI-60 Human Tumor Cell Lines Screen was performed using the standard one-dose NCI protocol, which is described in more detail at https://dtp.cancer.gov/discovery_development/nci-60/default.htm.
Compounds with GIPRCNT values below 10 were considered active. Activity score was based on GIPRCNT using the following formula: […]
Score is 0 for GIPRCNT values of 100 or above, 50 for GIPRCNT values of 0, and 100 for GIPRCNT values of -100.

Row | Compound | growth
1 | COC(=O)CNC(=O)c1cccc(-c2cc(=O)c3c(OC)c(OC)c(OC)cc3o2)c1 | 103%
2 | CCN(CC)CCOc1ccc(C(=C(C)c2ccc(OC)cc2)c2ccc(OCCN(CC)CC)cc2)cc1 | -70.4% (active)
3 | C=C1CCc2nc(SCC(=O)O)ccc2N1 | 94.8%
4 | N#Cc1c(-c2ccc(F)cc2)cc(-c2c[nH]c3ccccc23)nc1-c1c[nH]c2ccccc12 | 97.4%
5 | OCC(Nc1ncnc2ccc(-c3cnc4cnccn34)cc12)c1ccccc1 (stereo not given) | 93.3%
6 | CCc1cc(OC(=O)N2CCC(N3CCCCC3)CC2)ccc1Nc1cc(-c2ccc(-n3cccn3)cc2)[nH]n1 | -85.5% (active)
7 | Clc1cccc(/C=N/Nc2nc(N/N=C/c3cccc(Cl)c3)nc(N3CCCCC3)n2)c1 | 95.3%
8 | O=C(CSc1nc2ccccc2c(=O)n1-c1ccccc1)N/N=C/c1ccc(Oc2ccc(Br)cc2)cc1 | 56.3%
9 | COc1cc(-c2nc(-c3ccccc3)[nH]c2-c2ccnc(NCCCNS(=O)(=O)c3ccc(C)cc3)n2)ccc1F | 77.7%
10 | O=C(O)CC1CCN(c2ccc3nnc(Cl)n3n2)CC1 | 94.6%
11 | CN1CCN(Cc2ccc(NC(=O)c3cncc(C#Cc4cnc(N)nc4)c3)cc2C(F)(F)F)CC1 | -19.3% (active)
12 | CCCc1[nH]c(-c2cc(N)ccc2Cl)c2c1C(=O)CCCC2 | 107%
13 | Cc1csc(/N=C(N)/N=C(\N)c2cccs2)n1 | 99.1%
14 | CCN(CC)CCOc1ccc(C(=C(C)Cc2ccc(OC)cc2)c2ccc(OCCN(CC)CC)cc2)cc1 | -53.6% (active)
15 | COc1ccc(C(C)=C(c2ccc(OCCN(C)C)cc2)c2ccc(OCCN(C)C)cc2)cc1 | -85.8% (active)
16 | O=C(CCCCCC/C=C\c1csc(Br)n1)NO | 93.9%
17 | C/C(=N\NC(=O)/C=C/CC(=O)O)c1nnn(-c2ccc([N+](=O)[O-])cc2)c1C | 103%
18 | N#Cc1cnc2ccc(-c3cnc4n[nH]nc4c3)cc2c1N1CCc2cc(F)c(Cl)cc21 | 21.2%
19 | CCCCc1nc2c(N)nc3ccccc3c2n1Cc1ccc(OC)cc1 | 67.3%
20 | CC1=C(C)C(=O)C(Nc2ccc(C)c(C)c2)=C(Br)C1=O | 96.5%

Row | Compound | growth
21 | O=C(COc1ccc(/C=C2\C(=O)Nc3cc(Cl)ccc32)cc1)Nc1ccc(Cl)cc1 | 22.1%
22 | NC1=NC2(CCCC2)N(c2ccc(S(=O)(=O)Nc3nccs3)cc2)C(N)=N1 | 108%
23 | O=C(CCCCCCNC(=O)C(O)(O)C(F)(F)F)Nc1nc2ccccc2s1 | 14.5%
24 | CCCCCN1C(=O)/C(=c2\sc3n(c2=O)C2C(NN=3)N(CC)C(=O)N2CC)c2cccc(C)c21 (stereo not given) | 51.4%
25 | CN1CCN(CCCCCC(=O)Nc2nc(-c3cccc(NS(=O)(=O)c4cccc5c(N(C)C)cccc45)c3)cs2)CC1 | -28.7% (active)
26 | Cc1ccc2c(n1)C(=O)C(Cl)=C(Nc1ccc(C(F)(F)F)cc1)C2=O | 28.6%
27 | CCN(CC)S(=O)(=O)c1ccc(-c2nc(C(Cl)Cl)nc3cc(C)nn23)cc1 | 4.27% (active)
28 | Cc1[nH]c(C(=O)Nc2ccc(C(N)=O)cc2N2CCOC(C)C2)c(Cl)c1Cl (stereo not given) | 101%
29 | C#CCOc1ccc(-c2csc(NC(=O)C=C)n2)cc1NS(=O)(=O)c1cccc2c(N(C)C)cccc12 | 31.9%
30 | CCCCCCCCCC(=O)NC(C)(C)C(=O)N1CCC[C@H]1C(=O)N[C@@H](CC(C)C)C(=O)N[C@@](C)(CC)C(=O)N[C@@H](CCC(N)=O)C(=O)N[C@H](CCC(N)=O)C(=O)NC(C)(C)C(=O)NC(C)(C)C(=O)N[C@@H](CCC(N)=O)C(=O)N[C@H](CC(C)C)C(=O)N[C@H](CO)CC(C)C | -77.5% (active) and -65.7% (active)
31 | C/C(=N\NC(=O)Nc1ccccc1)c1nnn(-c2ccc([N+](=O)[O-])cc2)c1C | 105%
32 | CN1CCN(c2ccc(Nc3nc(NCCNS(=O)(=O)c4ccccc4)c4sccc4n3)cc2)CC1 | 106%
33 | C/C(=N\NC(N)=S)c1nnn(-c2ccc([N+](=O)[O-])cc2)c1C | 99.5%
34 | CC1CC(=O)C2=C(C1)Nc1ccc(Br)cc1CC2c1c[nH]c2ccc(Br)cc12 (stereo not given) | 29%
35 | CCOC(=O)c1cccc(NC2=C(Cl)C(=O)C(C)=C(C)C2=O)c1 | 100%
36 | CC(C)Sc1nc(-c2ccccc2)c(C#N)c(N2CCOCC2)n1 | 96.9%
37 | CN1CCN(Cc2ccc(/C=N/Nc3ccnc4cc(Cl)ccc34)cc2)CC1 | 96.9%
38 | O=C(CN1CCN(c2cc(=O)[nH]c3ccc(F)cc23)CC1)N(c1ccccc1)c1ccccc1 | 105%
39 | C#C[C@]1(O)CC[C@H]2[C@@H]3CC=C4c5sc(Nc6ncccc6C)nc5CC[C@]4(C)[C@H]3CC[C@@]21C | -55.9% (active)
40 | COc1cc(/C=C2/C(=O)Nc3ccc(Cl)cc32)ccc1OCc1ccc(Cl)cc1 | 96.4%

— PubChem BioAssay (NCI)
